# Data as given in PubChem BioAssay (Tox21).
# “And” between values parts separate entries of the source, which are not always exact repeats. Equal entries are not always repeated. More than one record can exist for a structure, and the calls need not agree. The source made the active and inactive calls. Entries that show only a call come without a potency. Unless noted, the call rests on the fitted dose curve; in most records, active means well fitted curve in the direction sought with a large enough effect in the repeat runs; inconclusive means weak or mixed curves; inactive means no such curve, though single readings can be large; an effect the other way counts as inactive or inconclusive.
# Tests used:
# [1] = qHTS assay to identify small molecule antagonists of the glucocorticoid receptor (GR) signaling pathway - cell viability counter screen (AID 720693); further: nearly all actives have a fitted effect of over 55% in size
# [2] = qHTS assay for identifying genotoxic compounds that show differential cytotoxicity against isogenic chicken DT40 cell lines with known DNA damage response pathways - wild type cell line (AID 743012); further: nearly all actives have a fitted effect of over 60% in size; further: potency means the concentration at half of the fitted maximal effect
# How it was run: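 Viability by ATP luminescence (CellTiter-Glo, 30 min RT) after 40 h compound treatment at 37 C/5% CO2, using 300 parental DNA repair-proficient DT40 cells per well.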
# [3] = qHTS assay for identifying genotoxic compounds that show differential cytotoxicity against isogenic chicken DT40 cell lines with known DNA damage response pathways - Rev3 mutant cell line (AID 743014); further: nearly all actives have a fitted effect of over 55% in size; further: potency means the concentration at half of the fitted maximal effect
# [4] = qHTS assay for identifying genotoxic compounds that show differential cytotoxicity against isogenic chicken DT40 cell lines with known DNA damage response pathways - Rad54/Ku70 mutant cell line (AID 743015); further: nearly all actives have a fitted effect of over 60% in size; further: potency means the concentration at half of the fitted maximal effect
# [5] = qHTS assay to identify small molecule antagonists of the androgen receptor (AR) signaling pathway - cell viability counter screen (AID 743033; further: nearly all actives have a fitted effect of over 45% in size; further: potency means the concentration at half of the fitted maximal effect)
# [6] = qHTS assay to identify small molecule antagonists of the thyroid receptor (TR) signaling pathway - cell viability counter screen (AID 743064); further: nearly all actives have a fitted effect of over 50% in size; further: potency means the concentration at half of the fitted maximal effect
# How it was run: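 In rat pituitary GH3.TRE-Luc reporter cells co-exposed to compound and 1 nM T3 for 23.5 h, cytotoxicity was assessed with CellTiter-Fluor in the same wells, read by fluorescence.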
# [7] = qHTS assay to identify small molecule antagonists of the thyroid receptor (TR) signaling pathway (AID 743065); further: nearly all actives have a fitted effect of over 55% in size; further: potency means the concentration at half of the fitted maximal effect
# How it was run: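 GH3.TRE-Luc rat pituitary cells carrying two TR response elements driving luciferase were plated for 4 h, given compound plus 1 nM T3 (final), and incubated 23.5 h at 37 C. ONE-Glo luminescence measured reporter inhibition; CellTiter-Fluor fluorescence tracked cytotoxicity.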
# [8] = test system: thyroid hormone receptor (rat, GH3 cells); assay: qHTS assay to identify small molecule agonists of the thyroid receptor (TR) signaling pathway (AID 743066; calls by dose curve)
# [9] = target: Estrogen receptor (Homo sapiens) (UniProt P03372); assay: qHTS assay to identify small molecule antagonists of the estrogen receptor alpha (ER-alpha) signaling pathway (AID 743069; active means well fitted curve in the direction sought with a large enough effect in the signal ratio in the repeat runs, not every such curve was filed as active; inconclusive means weak or mixed curves, or effect the other way; inactive means no such curve, though single readings can be large or run the other way; the % refers to the signal ratio; further: potency means the concentration at half of the fitted maximal effect)
# Sequence of Estrogen receptor (Homo sapiens) (P03372 whole entry, looked up): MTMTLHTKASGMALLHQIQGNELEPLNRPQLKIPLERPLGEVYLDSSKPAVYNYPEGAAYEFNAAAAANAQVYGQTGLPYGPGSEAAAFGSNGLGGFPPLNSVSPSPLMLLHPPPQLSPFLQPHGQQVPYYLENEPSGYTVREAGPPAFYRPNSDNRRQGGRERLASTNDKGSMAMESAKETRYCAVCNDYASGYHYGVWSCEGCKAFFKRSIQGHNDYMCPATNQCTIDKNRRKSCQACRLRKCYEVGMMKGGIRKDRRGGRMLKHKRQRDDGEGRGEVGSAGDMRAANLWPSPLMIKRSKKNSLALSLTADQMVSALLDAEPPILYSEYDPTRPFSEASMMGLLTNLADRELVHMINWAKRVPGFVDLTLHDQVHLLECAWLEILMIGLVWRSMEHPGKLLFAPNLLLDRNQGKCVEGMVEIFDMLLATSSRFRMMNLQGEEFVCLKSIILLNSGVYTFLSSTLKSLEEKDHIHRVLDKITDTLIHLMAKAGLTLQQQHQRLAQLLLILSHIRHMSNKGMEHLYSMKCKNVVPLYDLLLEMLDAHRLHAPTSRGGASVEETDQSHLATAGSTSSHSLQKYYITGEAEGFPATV
# How it was run: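 Screening used a UAS-driven beta-lactamase reporter integrated into HEK293 cells expressing ER-alpha, stimulated with 17beta-estradiol alongside test compounds over 18 hr at 37C; signal came from LiveBLAzer B/G FRET fluorescence.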
# [10] = qHTS assay to identify small molecule antagonists of the estrogen receptor alpha (ER-alpha) signaling pathway - cell viability counter screen (AID 743074; calls by dose curve; further: nearly all actives have a fitted effect of over 45% in size; further: potency means the concentration at half of the fitted maximal effect)
# [11] = target: Estrogen receptor (Homo sapiens) (UniProt P03372); assay: qHTS assay to identify small molecule agonists of the estrogen receptor alpha (ER-alpha) signaling pathway (AID 743075; calls by dose curve; further: potency means the concentration at half of the fitted maximal effect)
# [12] = target: Estrogen receptor (Homo sapiens) (UniProt P03372); assay: qHTS assay to identify small molecule agonists of the estrogen receptor alpha (ER-alpha) signaling pathway using the BG1 cell line (AID 743079); further: nearly all actives have a fitted effect of over 20% in size; further: potency means the concentration at half of the fitted maximal effect
# [13] = qHTS assay to identify small molecule antagonists of the estrogen receptor alpha (ER-alpha) signaling pathway using the BG1 cell line (AID 743080; calls by dose curve;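 further: BG1 cells stimulated with 17beta-estradiol alongside compound; nearly all actives have a fitted effect of over 25% in size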; further: potency means the concentration at half of the fitted maximal effect); settings: BG1Luc4E2 ERE-luciferase antagonist mode, luminescence; activity change, negative = inhibition: at 70.3 µM (top of the series)
# How it was run: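 BG1-Luc-4E2 cells (endogenous full-length ER-alpha, 4xERE luciferase) hormone-starved 5 days in charcoal-stripped FBS, plated 4,000/well for 24 h, then compound plus 17beta-estradiol for 21.5 h at 37 C; ONE-Glo luminescence read.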
# [14] = qHTS assay to identify small molecule antagonists of the estrogen receptor alpha (ER-alpha) signaling pathway using the BG1 cell line - cell viability counter screen (AID 743081);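 further: compound given together with 17beta-estradiol as the ER stimulus; nearly all actives have a fitted effect of over 45% in size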
# Aromatase (Homo sapiens) = Aromatase (Homo sapiens) (UniProt P11511); assay: qHTS assay to identify aromatase inhibitors (AID 743083); further: nearly all actives have a fitted effect of over 55% in size; further: potency means the concentration at half of the fitted maximal effect
# Sequence of Aromatase (Homo sapiens) (P11511 whole entry, looked up): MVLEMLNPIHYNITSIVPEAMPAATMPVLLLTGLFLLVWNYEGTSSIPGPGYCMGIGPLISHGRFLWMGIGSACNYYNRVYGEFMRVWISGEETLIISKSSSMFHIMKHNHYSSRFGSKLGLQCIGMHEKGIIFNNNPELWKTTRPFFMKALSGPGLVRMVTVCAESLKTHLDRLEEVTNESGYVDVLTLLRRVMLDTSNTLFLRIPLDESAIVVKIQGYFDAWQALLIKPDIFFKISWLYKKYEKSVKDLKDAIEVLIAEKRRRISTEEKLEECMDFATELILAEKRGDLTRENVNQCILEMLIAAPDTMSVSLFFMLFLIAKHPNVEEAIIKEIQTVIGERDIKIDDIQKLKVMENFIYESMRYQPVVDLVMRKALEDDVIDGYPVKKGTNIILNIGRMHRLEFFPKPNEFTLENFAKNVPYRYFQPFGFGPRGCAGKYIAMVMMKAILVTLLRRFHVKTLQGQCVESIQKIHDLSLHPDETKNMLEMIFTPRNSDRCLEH
# [15] = qHTS assay to identify small molecule antagonists of the androgen receptor (AR) signaling pathway using the MDA cell line - cell viability counter screen (AID 743041; further: nearly all actives have a fitted effect of over 45% in size)
# How it was run: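 qHTS viability read-out; MDA-kb2 AR-luc; R1881-stimulated; 16 h exposure at 37C, 0% CO2; CellTiter-Fluor, 30 min; fluorescence intensity.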
# [16] = target: Androgen receptor (Homo sapiens) (UniProt P10275); assay: qHTS assay to identify small molecule antagonists of the androgen receptor (AR) signaling pathway (AID 743035; active means well fitted inhibition curve with a large enough effect in the signal ratio in the repeat runs, not every such curve was filed as active; inconclusive means weak or mixed curves, or effect the other way; inactive means no such curve, though single readings can be large or run the other way; the % refers to the signal ratio)
# Sequence of Androgen receptor (Homo sapiens) (P10275 whole entry, looked up): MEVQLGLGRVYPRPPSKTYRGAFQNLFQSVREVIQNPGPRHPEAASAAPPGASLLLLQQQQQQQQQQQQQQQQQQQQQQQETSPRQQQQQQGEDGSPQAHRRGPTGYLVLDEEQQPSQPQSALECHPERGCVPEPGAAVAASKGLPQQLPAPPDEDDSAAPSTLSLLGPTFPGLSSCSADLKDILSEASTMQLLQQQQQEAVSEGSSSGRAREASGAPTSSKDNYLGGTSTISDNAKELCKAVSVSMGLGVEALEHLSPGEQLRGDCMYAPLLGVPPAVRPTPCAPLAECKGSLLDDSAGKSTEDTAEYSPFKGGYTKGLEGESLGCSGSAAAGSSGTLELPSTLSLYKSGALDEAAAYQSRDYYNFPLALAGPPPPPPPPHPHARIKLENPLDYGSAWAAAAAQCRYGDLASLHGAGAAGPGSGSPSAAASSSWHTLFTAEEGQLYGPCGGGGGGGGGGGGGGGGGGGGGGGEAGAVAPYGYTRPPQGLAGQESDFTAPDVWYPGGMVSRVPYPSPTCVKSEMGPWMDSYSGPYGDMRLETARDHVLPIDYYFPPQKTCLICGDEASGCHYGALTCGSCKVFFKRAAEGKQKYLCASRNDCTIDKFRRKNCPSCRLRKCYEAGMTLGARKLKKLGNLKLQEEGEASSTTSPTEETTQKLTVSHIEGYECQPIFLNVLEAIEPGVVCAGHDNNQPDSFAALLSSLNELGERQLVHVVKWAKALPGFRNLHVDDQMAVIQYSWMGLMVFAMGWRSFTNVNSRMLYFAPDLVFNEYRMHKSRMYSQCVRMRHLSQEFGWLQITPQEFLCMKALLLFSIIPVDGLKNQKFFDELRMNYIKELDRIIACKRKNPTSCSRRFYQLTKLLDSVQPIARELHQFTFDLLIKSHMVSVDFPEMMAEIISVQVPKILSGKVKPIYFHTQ
# How it was run: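 Antagonist mode: AR-bla HEK293 cells co-treated with test compounds and agonist R1881 for 16 h at 37C, 5% CO2. Beta-lactamase activity read as FRET fluorescence after 2 h room-temperature substrate loading.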
# [17] = target: Androgen receptor (Homo sapiens) (UniProt P10275); assay: qHTS assay to identify small molecule agonists of the androgen receptor (AR) signaling pathway (AID 743036; active means well fitted activation curve with a large enough effect in the signal ratio in the repeat runs, with a control signal flat, not every such curve was filed as active; inconclusive means weak or mixed curves, or effect the other way; inactive means no such curve, though single readings can be large or run the other way; the % refers to the signal ratio)
# How it was run: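 Cell-based FRET reporter assay: HEK293 line with a UAS-beta-lactamase construct, compounds added in DMSO, 16 h exposure at 37C, then 2 h substrate step at room temperature and fluorescence intensity read.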
# [18] = target: Androgen receptor (Homo sapiens) (UniProt P10275); assay: qHTS assay to identify small molecule agonists of the androgen receptor (AR) signaling pathway using the MDA cell line (AID 743040; further: nearly all actives have a fitted effect of over 20% in size)
# How it was run: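 Agonist activity is measured as luciferase luminescence in human MDA-kb2 cells whose MMTV reporter responds to both AR and GR. Compounds in DMSO incubate 16 h at 37C, 0% CO2, and ONE-Glo is read after 30 min.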
# [19] = target: Androgen receptor (Homo sapiens) (UniProt P10275); assay: qHTS assay to identify small molecule antagonists of the androgen receptor (AR) signaling pathway using the MDA cell line (AID 743042; further: nearly all actives have a fitted effect of over 55% in size)
# How it was run: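 MDA-kb2 cells (human breast carcinoma, stably carrying an MMTV-luciferase reporter responsive to AR and GR) were plated at 3,000 cells/well and preincubated 5 hr at 37C, then given compound plus R1881 agonist for 16 h. ONE-Glo luminescence was read.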
SMILES,Potency [1],Potency [2],Potency [3],Potency [4],Potency [5],Potency [6],Potency [7],Potency [8],Potency [9],Potency [10],Potency [11],Potency [12],Potency [13],Potency [14],Potency (Aromatase (Homo sapiens)),Potency [15],Potency [16],outcome [17],outcome [18],Potency [19]
CCN(CC)C(=O)c1cccc(C)c1,inactive,inactive,inactive,inactive,inactive,inactive,inactive,inactive,inactive,inactive,21.3 µM [inconclusive] (active) and inactive,2.66 µM (active) and inactive,inactive,inactive,inactive,–,–,–,–,–
CC(=O)CC(c1ccccc1)c1c(O)c2ccccc2oc1=O (stereo not given),inactive,inactive,inactive,inactive,inactive,inactive,inactive,inactive,–,inactive,–,–,–,inactive,–,–,–,–,–,–
CC(C)C(=O)Nc1ccc([N+](=O)[O-])c(C(F)(F)F)c1,inactive,13.3 µM (active) and 44.5 µM (active) and 19.3 µM (active),29.8 µM (active) and 25 µM (active) and 30.6 µM (active),18.8 µM (active) and 22.3 µM (active) and 19.3 µM (active),inactive and 25.2 µM (active) and 49 µM (active),inactive,62.9 µM (active),inactive,inactive and 49 µM [inhibitor] (active),inactive,inactive,–,29.8 µM (active) and 49.9 µM (active),inactive,inactive and 62.9 µM (active),–,–,–,–,–
CCCCNC(=O)NS(=O)(=O)c1ccc(C)cc1,inactive,inactive,inactive,inactive,inactive,inactive,inactive,inactive,–,inactive,–,–,–,inactive,inactive,inactive,–,–,–,–
O=C(O)c1ccccc1,inactive,inactive,inactive,inactive,inactive,inactive,–,–,inactive,inactive,inactive,5.1 µM (active) and inactive,inactive,inactive,inactive,inactive,–,–,–,–
CCCC[P+](CCCC)(CCCC)CCCC,inactive,1.08 µM (active) and 7.84 µM (active) and 4.33 µM (active),684 nM (active) and 3.93 µM (active),609 nM (active) and 3.5 µM (active),inactive,inactive,inactive,inactive,–,inactive,–,–,–,inactive,inactive,–,–,–,–,–
CN(C)C(=S)SC(=S)N(C)C,inactive,944 nM (active) and 1.11 µM (active) and 172 nM (active),1.19 µM (active) and 886 nM (active) and 96.9 nM (active),750 nM (active) and 789 nM (active) and 96.9 nM (active),7.56 µM (active) and 1.42 µM (active) and 2.75 µM (active),2.11 µM (active) and 1.98 µM (active) and 433 nM (active),1.68 µM (active) and 1.57 µM (active) and 306 nM (active),inactive,–,inactive and 49 µM (active),–,–,–,inactive,2.98 µM (active) and 994 nM (active) and 243 nM (active),–,–,–,–,–
CC(=O)Nc1c(I)c(NC(C)=O)c(I)c(C(=O)O)c1I,inactive,inactive,inactive,inactive,inactive,inactive,–,inactive,–,inactive,–,–,–,inactive,–,inactive,–,–,–,–
Cc1cccc(C)c1,inactive,inactive,inactive,inactive,inactive,inactive,inactive,inactive,inactive,inactive,inactive and 1.34 µM [inconclusive] (active),inactive and 26.5 µM (active),inactive,inactive,inactive,inactive,–,–,–,–
CCCc1cc(=O)[nH]c(=S)[nH]1,inactive,inactive,inactive and 61.1 µM (active),inactive and 54.5 µM (active),inactive,inactive,inactive,inactive,inactive,inactive,inactive,26.6 µM (active) and inactive,inactive,inactive,inactive,–,–,–,–,–
CNNCc1ccc(C(=O)NC(C)C)cc1,inactive,inactive,inactive,inactive,inactive,inactive,inactive,inactive,–,inactive,–,–,–,inactive,inactive,–,–,–,–,–
CCOC(N)=O,inactive,inactive,inactive,inactive,inactive,inactive,inactive,inactive,inactive,inactive,inactive,inactive,inactive,inactive,inactive,inactive,–,–,–,–
CN(C)C(=O)Nc1ccc(Cl)c(Cl)c1,inactive,inactive,inactive and 54.5 µM (active),inactive,inactive,inactive,inactive,inactive,inactive,inactive,inactive,inactive,inactive,inactive,inactive,inactive,inactive,inactive,inactive,inactive
